PMC12431657, “Discovery and mechanistic insights of dibenzoylmethane as a broad spectrum inhibitor of coronavirus” (PLOS Pathogens, 2025)
Counter-ions that a name gives are not always drawn. Like-named read-outs stand apart in the source and are kept apart here. Hit rate of the full screen: of about 3,300 compounds, about 95 (3%) showed an effect of 50% or more. The sample as a whole holds a higher share of strong results than the screen did. Peptide text beside a SMILES is read from it.

System: HCoV-229E
Parameters: species or system Huh-7; HTS, protection from HCoV-229E induced cell death, luminescent cell viability (CellCounting-Lite 2.0), inhibition rate
Details: 24 h post infection, 1 h compound pre-incubation, 10 µM, inhibitor

SMILES	229E Inhibition rate	229E Inhibition rate (229E Inhibition rate, 24 h)
COc1cc(O[C@@H]2O[C@H](CO[C@@H]3O[C@H](CO)[C@@H](O)[C@H](O)[C@H]3O)[C@@H](O)[C@H](O)[C@H]2O)c2c(O)c3c(=O)cc(C)oc3cc2c1 [Rubrofusarin gentiobioside]	20.7%	
COc1cccc(CCC(=O)O)c1 [3-(3-Methoxyphenyl)propionic acid]	21.4%	
O=CC[C@H](O)[C@H](O)CO [Thyminose]	3.9%	
C=C[C@H]1[C@H](O[C@@H]2O[C@H](CO)[C@@H](O)[C@H](O)[C@H]2O)OC=C(C(=O)OC)[C@H]1CC(=O)O [Secoxyloganin]	44.3%	
C[C@H](CCCC(C)(C)O)[C@H]1CC[C@H]2[C@@H]3CC=C4C[C@@H](O)CC[C@]4(C)[C@H]3CC[C@]12C [25-Hydroxycholesterol]	3.1%	
CC(C)CCC[C@@H](C)[C@H]1CC[C@H]2[C@@H]3CC=C4C[C@@H](O)CC[C@]4(C)[C@H]3CC[C@]12C [Cholesterol]	13.1%	
CC(C)CCC[C@](C)(O)[C@H]1CC[C@H]2[C@@H]3CC=C4C[C@@H](O)CC[C@]4(C)[C@H]3CC[C@@]21C [20(S)-Hydroxycholesterol]	57%	
Nc1ncnc(N[C@@H]2O[C@H](CO)[C@@H](O)[C@H]2O)c1[N+](=O)[O-] [Clitocine]	17.5%	
CC(C)=CCc1c(O[C@@H]2O[C@H](CO)[C@@H](O)[C@H](O)[C@H]2O)cc(O)c2c(=O)c(O[C@@H]3O[C@@H](C)[C@H](O)[C@@H](O)[C@H]3O)c(-c3ccc(O)cc3)oc12 [Epimedoside A]	15.1%	
COc1cc2c(cc1OC)[C@@H](Cc1ccc(O)c(Oc3cc4c(cc3OC)CCN(C)[C@@H]4Cc3ccc(O)cc3)c1)N(C)CC2 [Liensinine (Diperchlorate)]		57.2%
COc1cc2c(cc1OC)[C@@H](Cc1ccc(O)c(Oc3cc4c(cc3OC)CCN(C)[C@@H]4Cc3ccc(O)cc3)c1)N(C)CC2 [Liensinine]		44.3%
COc1cc2c(cc1OC)[C@@H](Cc1ccc(O)c(Oc3cc4c(cc3OC)CCN(C)[C@@H]4Cc3ccc(O)cc3)c1)N(C)CC2 [Liensinine (perchlorate)]		8.8%
CC[C@H]1C[C@@H]2CN3CCc4c([nH]c5ccccc45)[C@](C(=O)OC)(C2)[C@H]13 [Coronaridine]	41.8%	
CC[C@]1(O)C[C@@H]2CN(CCc3c([nH]c4ccccc34)[C@@](C(=O)OC)(c3cc4c(cc3OC)N(C)[C@H]3[C@@](O)(C(=O)OC)[C@H](OC(C)=O)[C@]5(CC)C=CCN6CC[C@]43[C@@H]65)C2)C1 [Vinblastine (sulfate)]	30.6%	
CCC1=C[C@@H]2CN3CCc4c([nH]c5ccccc45)[C@@](C(=O)OC)(C2)[C@@H]13 [Catharanthine]	54.2%	
C=C(C)[C@@H]1CC=C(CO)CC1 [(S)-(−)-Perillyl alcohol]	9.9%	
C[C@H]1CC[C@@H]2[C@@H](C)[C@H]3[C@H](C[C@H]4[C@@H]5CC=C6C[C@@H](O)CC[C@]6(C)[C@H]5CC[C@]34C)N2C1 [Solanidine]	24.2%	
C=C[C@H]1CN2CC[C@H]1C[C@@H]2[C@@H](O)c1ccnc2ccc(OC)cc12 [Quinidine hydrochloride monohydrate]		48.6%
C=C[C@H]1CN2CC[C@H]1C[C@@H]2[C@@H](O)c1ccnc2ccccc12 [Cinchonine]	53.6%	
C=C[C@H]1CN2CC[C@H]1C[C@H]2[C@H](O)c1ccnc2ccccc12 [Cinchonidine]	13.4%	
CC1(C)CCC[C@](C)([C@H]2CC[C@]3(C)[C@@H]2[C@H](O)C[C@@H]2[C@@]4(C)CC[C@H](O)C(C)(C)[C@@H]4[C@@H](O)C[C@]23C)O1 [Panaxatriol]	15.9%	
CC(C)=CCCC(C)CCO (stereo not shown) [Citronellol]	12.8%	
CC1(C)CC[C@]2(C(=O)O[C@@H]3O[C@H](CO)[C@@H](O)[C@H](O)[C@H]3O)CC[C@]3(C)C(=CC[C@@H]4[C@@]5(C)CC[C@H](O[C@@H]6O[C@H](C(=O)O)[C@@H](O)[C@H](O[C@@H]7OC[C@@H](O)[C@H](O)[C@H]7O)[C@H]6O)C(C)(C)[C@@H]5CC[C@]43C)[C@@H]2C1 [Momordin IIc]	29.6%	
CC(=O)[C@H]1CC[C@H]2[C@@H]3CC=C4C[C@@H](O)CC[C@]4(C)[C@H]3CC[C@]12C [Pregnenolone]	40.7%	
CC(=O)[C@H]1CC[C@H]2[C@@H]3CC=C4C[C@@H](OS(=O)(=O)O)CC[C@]4(C)[C@H]3CC[C@]12C [Pregnenolone monosulfate (sodium)]	55.9%	
CC(C)CCC[C@@H](C)[C@H]1CC[C@H]2[C@@H]3CC=C4C[C@@H](OS(=O)(=O)O)CC[C@]4(C)[C@H]3CC[C@]12C [Cholesteryl sulfate (sodium)]	7.6%	

SMILES	229E Inhibition rate	229E Inhibition rate (229E Inhibition rate, 24 h)
CC1(C)C(=O)[C@]2(C)CC[C@H]1C2 [(-)-Fenchone]	23.7%	
C=C1C[C@@]23CC[C@H]4[C@@](C)(CCC[C@@]4(C)C(=O)O[C@@H]4O[C@H](CO)[C@@H](O)[C@H](O[C@@H]5O[C@H](CO)[C@@H](O)[C@H](O)[C@H]5O)[C@H]4O[C@@H]4O[C@H](CO)[C@@H](O)[C@H](O)[C@H]4O)[C@@H]2CC[C@]1(O[C@@H]1O[C@H](CO)[C@@H](O)[C@H](O[C@@H]2O[C@H](CO)[C@@H](O)[C@H](O)[C@H]2O)[C@H]1O[C@@H]1O[C@H](CO)[C@@H](O)[C@H](O)[C@H]1O)C3 [Rebaudioside M]	19.5%	
OC[C@H]1O[C@@](CO)(OC[C@@]2(O[C@H]3O[C@H](CO)[C@@H](O)[C@H](O)[C@H]3O)O[C@H](CO)[C@@H](O)[C@@H]2O)[C@@H](O)[C@@H]1O [1-Kestose]	18.6%	
CC[C@H](C)[C@@H]1NC(=O)[C@@H]2CCCN2C(=O)[C@@H]2CCCN2C(=O)[C@@H]2CCCN2C(=O)[C@H](CC(C)C)NC(=O)CNC(=O)CNC(=O)[C@H](Cc2ccccc2)NC1=O [Heterophyllin B] (cyclo(FGGLPPPI))	12.9%	
CC(=O)OCc1ccccc1 [Benzyl acetate]	50.3%	
O=C(OCc1ccccc1)c1ccccc1O [Benzyl salicylate]	24.5%	
O=C(OCc1ccccc1)c1ccccc1 [Benzyl benzoate]	12.5%	
C[C@H]1O[C@@H](Oc2ccc(COC(=O)CC(O)(CC(=O)OCc3ccc(O[C@@H]4O[C@H](CO)[C@@H](O)[C@H](O)[C@H]4O)cc3)C(=O)Oc3ccc(O[C@H]4O[C@H](CO)[C@@H](O)[C@H](O)[C@H]4O)cc3)cc2)[C@H](O)[C@@H](O)[C@@H]1O (stereo partly shown) [Parishin]	9.7%	
O=C1CC(C(=O)O)c2c1oc(=O)c1cc(O)c(O)c(O)c21 (stereo not shown) [Brevifolincarboxylic acid]	6.4%	
C[C@H]1[C@H](C)CC[C@]2(C)CC[C@]3(C)C(=CC[C@@H]4[C@@]5(C)CC[C@@H](O)[C@](C)(C(=O)O)[C@@H]5CC[C@]43C)[C@H]12 [β-Boswellic acid]	22.5%	
CCCCCCCCCCC(=O)OC [Methyl undecanoate]	56.2%	
CCCCCCCCCCCCCCCCCCCCCCCC(=O)OC [Methyl tetracosanoate]	11.5%	
CCCCCCCCCCCCCCCCCC(=O)OC [Methyl stearate]	17.9%	
C=C1C[C@@]23CC[C@H]4[C@@](C)(CCC[C@@]4(C)C(=O)O)[C@@H]2CC[C@]1(O[C@@H]1O[C@H](CO)[C@@H](O)[C@H](O[C@@H]2O[C@H](CO)[C@@H](O)[C@H](O)[C@H]2O)[C@H]1O[C@@H]1O[C@H](CO)[C@@H](O)[C@H](O)[C@H]1O)C3 [Rebaudioside B]	36.9%	
COc1cc(/C=C/C=O)ccc1O [Coniferaldehyde]	38.5%	
Nc1ncnc2c1ncn2[C@@H]1C[C@H](CO)[C@@H](O)[C@H]1O [Aristeromycin]	57.5%	
Nc1ncnc2c1ncn2[C@H]1C[C@H](O)[C@@H](CO)O1 [2'-Deoxyadenosine monohydrate]		8.6%
Nc1ncnc2c1ncn2[C@@H]1O[C@H](CO)C[C@H]1O [Cordycepin]	15.3%	
O=C(/C=C/c1ccccc1)c1ccccc1 [trans-Chalcone]		5.4%
O=C1C[C@@](O)(C(=O)O)[C@@H](C(=O)O)O1 [(-)-Hydroxycitric acid lactone]	7.8%	
O=C(O)CCCC(O)C(=O)O (stereo not shown) [2-Hydroxyadipic acid]	14.9%	
C[S@@+]([O-])CCCCN=C=S [(R)-sulforaphane]	54%	
C=C1C(=O)[C@@]23[C@H](O)C[C@@H]4C(C)(C)CC[C@H](O)[C@@]4(CO)[C@@H]2CC[C@@H]1[C@H]3O [Kamebakaurin]	0%	
C=C1C(=O)[C@@]23[C@@H]4OC5O[C@@]2(O)[C@@H](O)[C@@H]2C(C)(C)CC[C@@H](O)[C@]52[C@@H]3CC[C@@H]14 [ponicidin]	95.6%	
C=C1C(=O)[C@]23[C@H](O)[C@H]1CC[C@H]2[C@@]12CO[C@]3(O)[C@@H](O)[C@@H]1C(C)(C)CC[C@@H]2O [Oridonin]	0%	
COc1c2ccoc2c(O)c2oc(=O)ccc12 [8-Hydroxybergapten]	7.9%	
